Compound activity: PubChem BioAssay, National Center for Advancing Translational Sciences (NCATS)
An excerpt weighted towards active compounds, which were near 22% of everything screened.
Pf growth 48h: Primary qHTS for delayed death inhibitors of the malarial parasite plastid, 48 hour incubation | AID 504832, 2011 | 310,000 compounds, 5.9% hits | P. falciparum luciferase growth in erythrocytes, 48 h | Potency, µM (doses to about 28.7 µM), most hits filed as inhibitors
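First compound was added to culture medium, then infected red cells at 0.1% parasitemia and 2% hematocrit (final). After incubation at 37 C under 5% CO2, luciferase detection reagent was dispensed and light output recorded.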
Shiga toxin inh: A qHTS for Small Molecule Inhibitors of Shiga Toxin | Vero cells, Shiga toxin protein synthesis inhibition reporter | inhibition, % at 38.7 µM | 290,000 compounds, 9.2% hits; in the data active = inhibition mostly above about 28%, no sharp cut-off; inactive = mostly below about 43%
LmPK inhibitor: qHTS Assay for Inhibitors of Leishmania Mexicana Pyruvate Kinase (LmPK); Q27686; AID 1721, 2009; purified LmPK, Kinase-Glo ATP luminescence, 1 h; Potency, µM (highest dose often 57.5 µM), hits mostly inhibitors; 290,000 compounds, 0.37% hits
Target sequence (Q27686 whole entry, looked up): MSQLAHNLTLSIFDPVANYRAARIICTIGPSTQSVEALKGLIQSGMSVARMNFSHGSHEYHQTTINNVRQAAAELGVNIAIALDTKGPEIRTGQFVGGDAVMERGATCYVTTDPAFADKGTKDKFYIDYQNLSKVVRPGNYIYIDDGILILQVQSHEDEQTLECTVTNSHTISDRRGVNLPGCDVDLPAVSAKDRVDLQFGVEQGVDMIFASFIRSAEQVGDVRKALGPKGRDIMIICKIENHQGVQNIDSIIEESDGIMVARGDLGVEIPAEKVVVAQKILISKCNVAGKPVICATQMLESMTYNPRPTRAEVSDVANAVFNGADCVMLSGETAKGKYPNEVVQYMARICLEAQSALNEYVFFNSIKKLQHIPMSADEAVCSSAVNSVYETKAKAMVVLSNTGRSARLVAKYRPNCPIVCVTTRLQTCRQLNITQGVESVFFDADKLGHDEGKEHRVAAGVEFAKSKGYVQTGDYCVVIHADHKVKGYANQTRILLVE
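Purified LmPK (0.1 nM) with 0.5 mM PEP and 0.1 mM ADP in imidazole buffer pH 7.2 with MgCl2/KCl, 1 h at room temperature. ATP formed was read by luciferase luminescence and normalized to no-enzyme and uninhibited controls.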
CHX counter: Cycloheximide Counterscreen for Small Molecule Inhibitors of Shiga Toxin; cell reporter, cycloheximide protein synthesis inhibition counterscreen; max response, %; 300,000 compounds, 12% hits; in the data active = max response mostly above about 13%, no sharp cut-off; inactive = mostly below about 14%; also: read at 38.3 µM for the half of the compounds with a filed dose
Pf growth 96h: Primary qHTS for delayed death inhibitors of the malarial parasite plastid, 96 hour incubation; P. falciparum luciferase reporter growth, 96 h; Potency, µM (top dose mostly 28.7 µM), hits mostly inhibitors; 320,000 compounds, 6.9% hits; AID 504834, 2011
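Plates of compound plus infected erythrocytes (2% hematocrit, 0.05% parasitemia final) incubate 96 hours, 37 C, 5% CO2. Detection reagent added; reduced luminescence from the parasites' luciferase reporter flags inhibition.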
Large screens that a line does not name were inactive. Unless noted, calls follow the shape of the dose curve; as a rule, active = well fitted inhibition curve with a large enough effect; inconclusive = small, poorly fitted or top-dose-only effect, or another doubt; inactive = no such curve, though single readings can be large or run the other way.

CCCC(NCC(=O)Nc1cc(S(=O)(=O)N2CCOCC2)ccc1OC)c1ccccc1 (configuration not stated)	Pf growth 48h 11.7µM, Pf growth 96h 11.7µM (no result: Shiga toxin inh, LmPK inhibitor, CHX counter)
COc1cc(-c2nnc(SCc3c(F)cccc3Cl)o2)cc(OC)c1OC	Pf growth 48h inconclusive (no result: Pf growth 96h)
O=C(Nc1ccc2oc(-c3ccccc3)nc2c1)c1cccnc1	Shiga toxin inh 54, CHX counter 39
CC(=O)c1ccc(NC(=O)c2cccc(S(=O)(=O)N3CCN(C)CC3)c2)cc1	Pf growth 48h inconclusive, Shiga toxin inh 104, CHX counter 41, Pf growth 96h inconclusive
CCC1CN(C(=O)N2CCC(C(=O)Nc3ccccc3F)CC2)c2ccccc2O1 (configuration not stated)	Pf growth 96h inconclusive
CC(=O)C1=C(C)Nc2ncnn2C1c1ccc(Cl)cc1 (configuration not stated)	Pf growth 96h inconclusive
CCN(CC)CC(C)OC(=O)c1ccccc1Cl (configuration not stated)	none
COc1cccc(CNC(=O)CN2c3cccc4cccc(c34)S2(=O)=O)c1	none (no result: Shiga toxin inh, LmPK inhibitor, CHX counter)
COc1ccc(Br)cc1[C@H]1[C@@H]2C=CCC[C@@]2(C)C(=O)N1Cc1ccccc1	Pf growth 48h inconclusive, Pf growth 96h 11.7µM
COc1ccc(-c2[nH]ncc2[C@@H]2C[C@H]3CN(Cc4ccccc4C)C(=O)[C@]34CCCN24)cc1	Pf growth 48h 3.3µM
Cc1cccc(C)c1Nc1nnc(SCC(=O)c2ccc3c(c2)NC(=O)CO3)s1	Pf growth 96h inconclusive
C=CCNC(=O)CSc1nc2cc(C(=O)OCC)ccc2n1CC	Pf growth 96h 10µM (no result: Pf growth 48h)
Cc1ccc(S(=O)(=O)N(C)C)cc1-n1c(SCC(=O)Nc2ccc(F)cc2Cl)nc2ccccc2c1=O	Pf growth 48h 13.1µM, Pf growth 96h inconclusive
CCOC(=O)/C=C1\SC(C)C(=O)N1CC(=O)N(CCC#N)c1ccccc1 (configuration not stated)	Pf growth 96h inconclusive (no result: Shiga toxin inh, LmPK inhibitor, CHX counter)
CCCCC(CC)CNC(=O)CC1Nc2c3ccccc3nc(=S)n2C1=O (configuration not stated)	none
CCOC(=O)N1CCN(C(=O)c2ccc3c(c2)N=C(CC)c2cc(C)ccc2S3)CC1	Pf growth 48h inconclusive, Pf growth 96h inconclusive
O=Cc1ccc(OCC(=O)Nc2ccccc2C(F)(F)F)cc1	CHX counter 25.3
O=c1c(Cl)c(NCc2ccccc2)cnn1C12CC3CC(CC(C3)C1)C2	Pf growth 48h inconclusive, Pf growth 96h 10.4µM
O=C(NC1CCCCC1)C(=S)NC1CCCCC1	none
c1ccc(-c2cccc(-c3ccccn3)n2)nc1	Pf growth 48h 1.5µM, Shiga toxin inh 91, CHX counter 31
CCS(=O)(=O)Nc1cc(-c2nc3cccnc3s2)ccc1C	Shiga toxin inh 87.2, CHX counter 65.9
Cc1c(C)c2ccc(OC3CCCCC3=O)cc2oc1=O (configuration not stated)	CHX counter 24.3, Pf growth 96h inconclusive
CCc1noc(C)c1C(=O)Nc1ccc(C)c(S(=O)(=O)N2CCCCCC2)c1	Pf growth 48h 10µM, Pf growth 96h inconclusive (no result: Shiga toxin inh, LmPK inhibitor, CHX counter)
Cc1cc(C(=O)CN2C(=O)NC3(CCCc4sccc43)C2=O)c(C)n1-c1ccc(Cl)cc1 (configuration not stated)	Pf growth 48h 9.3µM, Pf growth 96h inconclusive
O=C(NN=C1CCC(=NNC(=O)c2ccccn2)CC1)c1ccccn1	Shiga toxin inh 51.2, CHX counter 54.6
O=C(NC(Cc1c[nH]c2ccccc12)C(=O)N/N=C/c1cccnc1)c1cccs1 (configuration not stated)	none
Cc1ccc(S(=O)(=O)N(C)C)cc1NC(=O)CSc1nc2ccccc2[nH]1	Pf growth 48h inconclusive, Pf growth 96h 9.28µM
O=C(N/N=C/c1ccc([N+](=O)[O-])s1)C(O)c1ccccc1 (configuration not stated)	Pf growth 48h 4.65µM, CHX counter 16.2, Pf growth 96h 2.33µM
O=C(CSCc1cccc(Cl)c1)Nc1ccccc1-c1ccccc1	none
Cn1c(-c2ccc(F)cc2)cnc1SCC(=O)Nc1ccccc1	Pf growth 96h inconclusive
CC(C)Oc1ccc(CNC(=O)CCC(=O)N2CC(C)Sc3ccccc32)cc1 (configuration not stated)	Pf growth 48h inconclusive
O=S(=O)(/N=C(/Nc1ccc(F)cc1F)c1ccccc1)c1ccc(Br)cc1	none
N#Cc1ccccc1Oc1ccc(S(=O)(=O)N2CCCCC2)cn1	none (no result: Shiga toxin inh, LmPK inhibitor, CHX counter)
CCCc1cc(=O)[nH]c(SC(C)C(=O)N2c3ccccc3CC2C)n1 (configuration not stated)	Pf growth 48h inconclusive (no result: Shiga toxin inh, LmPK inhibitor, CHX counter)
C=CCc1cccc(/C=N/NC(=O)CCCNc2ccc(C)cc2)c1O	Pf growth 96h inconclusive
COc1ccc2cc3cc(C(=O)NCc4cccs4)oc3nc2c1	Pf growth 48h 5.9µM
c1ccc(-n2nnnc2SCCCSc2nc3ccccc3s2)cc1	Pf growth 96h 4.15µM (no result: Pf growth 48h)
COCCNC(=O)Cn1c(=O)n(CCCC(=O)NCc2ccc3c(c2)OCO3)c(=O)c2sccc21	none
COc1ccc(C(=O)NC(=S)NCC2CCCO2)cc1 (configuration not stated)	Shiga toxin inh 54, CHX counter 42
Cc1cc(NC(=O)c2cccc(COc3ccc(Br)cc3)c2)no1	Shiga toxin inh active, CHX counter 112
CCC(C(=O)Nc1ccc2c(c1)OCCO2)n1c(=O)[nH]c2ccccc2c1=O (configuration not stated)	Shiga toxin inh 88, CHX counter 73
Cc1nnc(NC(=O)CSc2ccc(-c3ccccn3)nn2)s1	none
CCc1nnc(NS(=O)(=O)c2ccc(NCc3ccccc3O)cc2)s1	Pf growth 96h 3.3µM
CCOc1ccc(CNC(=O)CCCc2cn(C)c3ccccc23)cc1OC	Pf growth 96h inconclusive
Cc1ccsc1/C=N/NC(=O)c1cccc(S(=O)(=O)Nc2ccccc2Cl)c1	none
COc1cccc(NC(=O)c2ccc3c(c2)OCCO3)c1	LmPK inhibitor 25µM, Pf growth 96h inconclusive
Cc1ccc(N=Cc2sc(O)c3ccccc23)cc1	Shiga toxin inh 80.5, CHX counter 32.8
COc1ccccc1NC(=O)c1ccc(NC(=O)CSc2nc(N)cc(=O)[nH]2)cc1	none (no result: Shiga toxin inh, LmPK inhibitor, CHX counter)
Cc1ccc2nc(-c3ccccn3)cc(C(=O)Nc3ccc(S(=O)(=O)N4CCOCC4)cc3)c2c1	Pf growth 48h 13µM
O=C(NCC(c1ccco1)N1CCCC1)c1ccc(Cl)c(S(=O)(=O)N2CCc3ccccc32)c1 (configuration not stated)	Pf growth 48h 5.9µM, Pf growth 96h inconclusive (no result: Shiga toxin inh, LmPK inhibitor, CHX counter)
NS(=O)(=O)c1ccc(CCNC(=O)c2ccc(Br)s2)cc1	none
Cc1cccc(N(C)c2cc(C)nc3nc(C)nn23)c1	Pf growth 96h inconclusive
CCc1ccn2cc(-c3cc(-c4ccccc4)no3)nc2c1	LmPK inhibitor 16µM, CHX counter 37
Cc1ccsc1C(=O)NNC(=O)C1C2C=CC(C2)C1C(=O)O (configuration not stated)	Shiga toxin inh 96, CHX counter 121
Cc1nn(C)cc1/C=N\NC(=O)c1ccc2c(c1)c(C)c(C)n2Cc1ccccc1	Pf growth 96h inconclusive (no result: Pf growth 48h)
O=C(O)c1cc(-c2ccc(/C=N/Nc3ccc(Cl)cc3)o2)ccc1Cl	none
CCOC(=O)c1c(NC(C)=O)sc(/C(C)=N/Nc2ccc(C(=O)O)cc2)c1C	Shiga toxin inh 58.7, CHX counter 70.4
CCCc1cc(=O)oc2cc(OC(C)C(=O)NC3CC(C)(C)NC(C)(C)C3)ccc12 (configuration not stated)	Pf growth 48h inconclusive, Pf growth 96h inconclusive
